According to PubChem BioAssay (Tox21):
Where “and” joins values, the source holds several entries; their conditions need not be identical. Equal entries are not always repeated. Some compounds were tested as several samples or in several runs, with calls that do not always agree. Calls of active or inactive are those of the source. Calls follow the shape of the full dose curve.

Target: Acetylcholinesterase (Homo sapiens) (UniProt P22303)
Test: Acetylcholinesterase (AChE) small molecule antagonists: enzyme-based qHTS assay (AID 1347397); also: nearly all actives have a fitted effect of over 55% in size
Conditions: Potency: AChE enzyme activity inhibition; outcome: AChE enzyme activity inhibition; series mostly up to 115 µM; activity change, negative = inhibition: at the top concentration
Summary of the method: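 rhAChE 50 mU/mL (dispensed) + cpd or DMSO, 30 min RT; add DTNB/acetylthiocholine cocktail, 10 min RT; colorimetric thiocholine readout. qHTS, 1536-well format.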
% is scaled to controls: 0 for no effect and ±100 for the full control effect; potency is read from the fitted curve at half-maximal effect.

Acetylcholinesterase (Homo sapiens), sequence (P22303 whole entry, looked up): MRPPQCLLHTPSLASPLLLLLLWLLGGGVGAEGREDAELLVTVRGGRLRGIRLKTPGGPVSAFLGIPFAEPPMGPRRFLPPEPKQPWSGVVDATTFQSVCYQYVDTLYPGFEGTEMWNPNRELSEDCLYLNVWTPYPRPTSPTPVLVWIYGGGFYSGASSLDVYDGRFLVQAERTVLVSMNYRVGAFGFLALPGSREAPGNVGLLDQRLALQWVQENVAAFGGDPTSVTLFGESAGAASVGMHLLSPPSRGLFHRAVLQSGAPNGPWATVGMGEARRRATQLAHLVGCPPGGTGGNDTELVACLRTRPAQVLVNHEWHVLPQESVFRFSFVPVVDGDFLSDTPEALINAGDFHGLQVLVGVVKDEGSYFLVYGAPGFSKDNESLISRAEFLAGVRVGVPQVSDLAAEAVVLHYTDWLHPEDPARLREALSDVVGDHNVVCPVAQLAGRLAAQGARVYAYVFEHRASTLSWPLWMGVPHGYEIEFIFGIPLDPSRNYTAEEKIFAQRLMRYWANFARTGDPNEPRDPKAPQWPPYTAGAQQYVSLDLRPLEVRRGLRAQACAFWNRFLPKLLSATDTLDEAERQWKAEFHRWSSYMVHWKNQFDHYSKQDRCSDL

| SMILES | activity change, negative = inhibition | Potency |
| --- | --- | --- |
| CC(C)CC(=O)OCc1ccccc1 | 0.555% (inactive) |  |
| CN1CCc2cccc3c2[C@H]1Cc1ccc(O)c(O)c1-3 |  | 40.4 µM (active) and 21.1 µM (active) |
| COC(C)CCO (stereo not drawn) | -0.0846% (inactive) |  |
| Nc1c(Cl)cc(Cl)cc1[N+](=O)[O-] | 4.05% (inactive) |  |
| c1ccc(CSCc2ccccc2)cc1 | -0.547% (inactive) |  |
| O=C(Nc1ccccc1SSc1ccccc1NC(=O)c1ccccc1)c1ccccc1 |  | inactive |
| c1ccc2c(c1)c1cccc3ccc4cccc2c4c31 |  | inactive |
| COC(=O)CC(=O)C(C)(C)C | 0.191% (inactive) |  |
| CC(CO)(CO)C(=O)O | 0.682% (inactive) |  |
| CCCCCCCC/C=C\CCCCCCCCN | 1.22% [at 53 µM] (inactive) |  |
| C[C@@H]1CN(c2c(F)c(N)c3c(=O)c(C(=O)O)cn(C4CC4)c3c2F)C[C@H](C)N1 | -2.1% [at 23.6 µM] (inactive) |  |
| CC[C@H](C)C(=O)O[C@H]1C[C@H](O)C=C2C=C[C@H](C)[C@H](CC[C@@H](O)C[C@@H](O)CC(=O)O)[C@H]21 | 0.1% (inactive) |  |
| CC(C)(N)CO |  | inactive |
| OCCCCCCCl | -0.553% (inactive) |  |
| CSc1ccc2c(c1)N(CCC1CCCCN1C)c1ccccc1S2 (stereo not drawn) |  | 79.3 µM (active) and inactive |
| COC(=O)CCC(=O)OC |  | inactive |
| CC(O)c1ccccc1 (stereo not drawn) | 0.13% (inactive) |  |
| O=C(O)CNC(=O)c1ccc(CO)o1 | -0.276% (inactive) |  |
| O=Cc1ccc(O)c(O)c1O | -0.554% [at 53 µM] (inactive) |  |
| COC(CC(C)CCCC(C)(C)O)OC (stereo not drawn) | -0.825% (inactive) |  |
| CC(C)OP(=O)(CP(=O)(OC(C)C)OC(C)C)OC(C)C |  | inactive |
| CC(C)N=C(N)/N=C(\N)Nc1ccc(Cl)cc1 | -2.08% [at 53 µM] (inactive) |  |
| c1ccc2nccnc2c1 | -0.136% (inactive) |  |
